# Screening data (PubChem BioAssay)
# GPR32 ag: qHTS for Agonists of Human Resolvin D1 Receptor DRV1; hit rate 2.5% among 48,000; CHO-K1 GPR32 beta-arrestin PathHunter luminescence, 90 min; zero percent set by DMSO-only wells; AID 1346428, 2018; activation, % at 76.9 µM;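 active = activation of at least 60% and not above a set upper limit, about 1 call in 100 departs from these limits; inconclusive = activation of 40% to 60%, or above that upper limit; inactive = activation under 40%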; also: 0% is about no effect
#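 Beta-arrestin recruitment read-out: luminescence from complemented beta-Gal in CHO-K1 GPR32 PathHunter cells, measured 1 h after detection reagent at ambient temperature following 90 min compound exposure at 37 °C; DMSO served as basal (EC0) control.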
# GALC G270D act: A Novel Cell-Based Assay to Identify Small Molecules for B -Galactocerebrosidase. P54803. 145M-Twi-hGALC-G270D cells (Twitcher mouse brain line with human GALC G270D), HMU-beta-Gal fluorescence, 48 h. Potency, µM (series often up to 57.5 µM), usual class: activators. hit rate 0.1% among 45,000. AID 1159614, 2016; also: potency is read from the fitted curve at half-maximal effect; 0% is about no effect; nearly all actives have a fitted effect of over 65% in size
#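 Mutant human GALC (G270D), stably expressed in a Twitcher mouse brain cell line lacking endogenous GALC, is measured in live-treated cells via 6-hexadecanoylamino-4-methylumbelliferyl-β-galactoside hydrolysis (0.1 mM final, pH 5.2) with fluorescent detection.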
# PTAP-TSG101 blk: qHTS Validation Assay for Inhibitors of HIV-1 Budding by Blocking the Interaction of PTAP/TSG101: Sytravon Library Screen. Tumor susceptibility gene 101 protein (Homo sapiens), Q99816. Fluorescence polarization, FITC-PTAP peptide/Tsg101, 20 min. Potency, µM (top dose mostly 115 µM), actives largely listed as inhibitors. 44,000 tested, under 10 active; also: potency is read from the fitted curve at half-maximal effect; 0% is about no effect
#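 The Tsg101 binding domain, at 10 uM final, is mixed with compound and a FITC peptide bearing the PTAP motif (50 nM final). After 20 min at r.t., polarization is measured; actives defined by CRC class, efficacy cut-off 60% inhibition.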
# B2AR arrestin ag: qHTS assay of beta-arrestin-biased ligands of beta2-adrenergic receptor: NCGC Sytravon Library Screen; Potency, µM (doses to about 46.1 µM), most hits filed as activators; Beta-2 adrenergic receptor (Homo sapiens), P07550; AID 1347077, 2019; 44,000 tested, under 10 active; HTLA Tango cells, beta-arrestin recruitment, luciferase luminescence, 18 h;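 also: potency is read from the fitted curve at half-maximal effect; 0% = DMSO and full agonism = EC100 isoproterenol or metaproterenol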
# Target sequence (P07550 whole entry, looked up): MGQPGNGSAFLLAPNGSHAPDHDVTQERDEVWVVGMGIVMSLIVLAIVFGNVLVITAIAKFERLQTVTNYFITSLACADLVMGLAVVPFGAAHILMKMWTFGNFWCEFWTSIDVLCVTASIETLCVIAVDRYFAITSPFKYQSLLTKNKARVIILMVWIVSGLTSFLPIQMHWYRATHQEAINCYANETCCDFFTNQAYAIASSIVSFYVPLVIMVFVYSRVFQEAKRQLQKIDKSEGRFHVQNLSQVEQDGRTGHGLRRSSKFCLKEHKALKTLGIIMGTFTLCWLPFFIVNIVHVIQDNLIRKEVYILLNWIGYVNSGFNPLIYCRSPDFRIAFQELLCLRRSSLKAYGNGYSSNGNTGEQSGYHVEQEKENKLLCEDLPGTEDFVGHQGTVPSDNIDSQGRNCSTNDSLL
#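 Receptor–beta-arrestin recruitment read by tTA-responsive luciferase: compound titrations (up to 46 µM) incubated 18 h with Tango cells, then luminescent substrate 15 min at room temperature. Concentration-response fits classified by r2, efficacy and activity.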
# Numbers without * were called inactive; i = inactive; ? = inconclusive; . = not tested or not shown; ! = not active in a repeat. A selection: hits, their analogues and other compounds. The true share with any hit is near 2.9%. Unless noted, calls follow the shape of the dose curve; as a rule, active = well fitted curve in the direction sought with a large enough effect; inconclusive = small, poorly fitted or top-dose-only effect, or another doubt; inactive = no such curve, though single readings can be large; an effect the other way counts as inactive or inconclusive.
SMILES,GPR32 ag,GALC G270D act,PTAP-TSG101 blk,B2AR arrestin ag
O=c1[nH]c(=O)c2ccccc2o1,-2.3,i,.,.
CC(=O)Nc1ccc(-c2nnc(SCC(=O)c3ccc([N+](=O)[O-])cc3)o2)cc1,64.0*,i,i,i
Cc1ccc(NC(=O)/C(C#N)=C/c2cc(C)n(-c3ccc(Br)cc3)c2C)cc1C,63.0*,i,i,i
O=C(NCCCN1CCN(c2ccc(F)cc2)CC1)c1cc2c(s1)-c1ccccc1OC2,80.4*,i,i,i
COc1ccccc1-c1nnc(SCC(=O)c2ccc(F)cc2)n1-c1ccccc1,69.9*,i,i,i
CSc1ccc(CCNC(=O)CN2C(=O)COc3ccc(S(=O)(=O)N4CCCC4)cc32)cc1,2.7,i,i,i
CCn1c(=O)cc(OCC(=O)Nc2cc(OC)c(OC)c(OC)c2)c2ccccc21,89.5*,i,i,i
O=C(CCNS(=O)(=O)c1ccc2c(c1)CCN2C(=O)C1CC1)N1CCN(c2ccc(F)cc2)CC1,69.2*,i,i,i
CN(C1CCCCC1)S(=O)(=O)c1ccc(C(=O)Nc2sc3c(c2C(N)=O)CC(C)(C)NC3(C)C)cc1,117.6*,i,i,i
COc1cccc(NC(=O)CSc2nnc(NC(=O)NC3CCCCC3)s2)c1,0.2,i,i,i
Cc1c(-c2ccc(Cl)cc2)c(=O)oc2c(CN3CCCC3)c(O)ccc12,5.4,39.8µM*,i,i
CCOc1cccc(C2Nc3ccccc3-c3cc(C)nn32)c1O (centres undefined),-3.1,i,i,i
CCN(CC)C(=O)Cn1c(=O)cc(C)c2c(C)nn(-c3cccc(Cl)c3C)c21,94.0*,i,i,i
CN1N=C(C(N)=O)CCC1=O,17.9,i,.,.
Cc1c(F)cc2c(=O)c(C(=O)O)cn3c2c1CCC3C (centres undefined),-12.3,i,.,.
O=C(NCCc1ccc(Cl)cc1)c1cc2c(s1)-c1ccccc1OC2,62.4*,i,i,i
COc1ccc(-n2nc(C(=O)Nc3cc(C)ccn3)c3c4ccccc4n(C)c3c2=O)cc1Cl,11.8,i,i,i
Cc1noc(C)c1S(=O)(=O)N1CCC(C(=O)Nc2ccc(Br)cc2)CC1,5.3,i,i,i
O=c1cc(-c2ccccc2)oc2ccccc12,62.3*,i,.,.
CNC(=O)CN(CCN(CCN(CC(=O)[O-])CC(=O)NC)CC(=O)[O-])CC(=O)[O-].O.[Gd+3],11.5,i,.,.
O=C(COc1ccc(F)cc1)NC1CC(=O)N(c2ccc3c(c2)OCCO3)C1 (centres undefined),115.5*,i,i,i
CCOc1ccc(CNC(=O)CSc2cc(=O)n(CC)c3ccccc23)cc1,46.7,i,i,i
COC(=O)CCCCC(CCSS/C(CCO)=C(\C)N(C=O)Cc1cnc(C)nc1N)SC(C)=O (centres undefined),-49.4,i,.,.
CCOC(=O)c1noc2ncn(CC(=O)Nc3ccc(C)c(F)c3)c(=O)c12,76.0*,i,i,i
CC(C(O)c1ccccc1)N(C)CCOC(c1ccccc1)c1ccccc1 (centres undefined),29.5,i,.,.
SMILES,GPR32 ag,GALC G270D act,PTAP-TSG101 blk,B2AR arrestin ag
O=S(=O)(Nc1nc2n(n1)C(c1ccc(F)cc1)C=C(c1ccc(Cl)cc1)N2)c1ccccc1 (centres undefined),94.8*,i,i,i
CCOCCCN1C(=O)c2[nH]nc(-c3ccccc3O)c2C1c1ccc(CC)cc1 (centres undefined),-10.1,i,i,7.08µM*
CC1CCc2c(sc(NC(=O)c3ccc(Cl)cc3Cl)c2C#N)C1 (centres undefined),106.0*,i,i,i
COc1ccc(CCNc2ncnc3c2cnn3-c2ccc(C)c(Cl)c2)cc1,?,i,i,i
Cc1nn(-c2ccccc2)c2sc(C(=O)Nc3ccc(Cl)cc3Cl)cc12,-19.7,i,i,i
Cc1nn(Cc2ccc(Cl)cc2)c(C)c1NC(=O)c1noc2c1CCc1ccccc1-2,107.2*,.,i,i
O=C(NCC1(c2ccccc2)CCCC1)C(=O)Nc1cccc(C(F)(F)F)c1,-0.5,i,i,i
CC(C)CN(CC(C)C)S(=O)(=O)c1ccc(C(=O)Nc2sc3c(c2C(N)=O)CC(C)(C)NC3(C)C)cc1,-13.3,i,i,i
O=C(CSc1ncc(CO)n1Cc1ccccc1)Nc1ccc(C(F)(F)F)cc1,117.6*,i,i,i
O=C(Nc1ccc(S(=O)(=O)N2CCOCC2)cc1)c1cc(Cl)ccc1NS(=O)(=O)c1ccc(Cl)s1,?,i,.,.
CCCOc1ccc(/C=C/C(=O)Nc2sc3c(c2C(=O)OCC)CCC(C)C3)cc1OC (centres undefined),0.7,i,i,i
CCc1ccccc1Nc1cc(C(=O)NCCCN(C)C2CCCCC2)c2ccccc2n1,78.5*,i,i,i
Cc1nn(Cc2ccccc2Cl)c(C)c1NC(=O)c1cc(C(C)C)on1,86.1*,.,i,i
Cn1nc(-c2ccc(OCC(=O)Nc3ccccc3)cc2)c2ccccc2c1=O,13.4,i,i,i
Cc1oc(-c2ccccc2)nc1CNS(=O)(=O)c1ccc(Cl)cc1,115.4*,i,i,i
O=C(COc1ccc(F)cc1)Nc1ccc2nc(SCCOc3ccccc3)sc2c1,26.4,i,i,i
COc1ccc(OCC(=O)Nc2cc(-c3ccccc3F)nn2-c2ccccc2)cc1,90.7*,i,i,i
CCCCCn1c(NCc2ccccc2OC)nc2ccccc21,10.1,i,i,i
O=C(CCNS(=O)(=O)c1ccc2c(c1)CCN2C(=O)C1CC1)N1CCN(c2cccc(Cl)c2)CC1,60.6*,i,i,i
O=C(Nc1ccc2nc(SCC(=O)N3CCOCC3)sc2c1)c1cccc(Cl)c1,2.3,i,i,i
NC(=O)CSc1nc2ccc(NC(=O)COc3ccccc3)cc2s1,69.7*,i,i,i
N[C@H](C(=O)O)[C@H](Cc1ccccc1)C(=O)O,-7.4,.,.,.
COc1ccc(CCN2CCC(Nc3nc4ccccc4n3Cc3ccc(F)cc3)CC2)cc1,94.6*,i,.,.
C#C[C@]1(O)CC[C@H]2[C@@H]3[C@H](C)CC4=C(CCC(=O)C4)[C@H]3CC[C@@]21C,98.6*,i,.,.
O=C(Nc1ccc(F)cc1F)c1cc2c(=O)n3ccccc3nc2s1,15.1,22.4µM*,i,i
COC(=O)c1ccc(NC(=O)CCS(=O)(=O)c2ccc(Br)s2)cc1,-13.5,i,i,i
